# Screening results deposited in PubChem by National Center for Advancing Translational Sciences (NCATS).
# The list is not random: actives were taken first. Their share in the collection is about 1.5%.
# PINK1 expr mod: PINK1 expression modulation; PINK1 immunofluorescence, high-content cytometry, 24 h; AID 624263; actives 0.2% (n = 410,000); Potency, µM (highest dose often 76.6 µM), actives largely listed as activators; active = well fitted activation curve with a large enough effect; inconclusive = small, poorly fitted or top-dose-only effect; cell line not stated here; also: nearly all actives have a fitted effect of over 65% in size
#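 PINK1 protein level read as immunofluorescence by microplate cytometer in a fixed, stained stable cell line after 24 h exposure to five compound concentrations, with CCCP as control.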
# pAkt inh: inhibitors of Akt phosphorylation | Neuro2A IGF-stimulated pAkt S473 HTRF, 20 min; hits give low values | actives 0.32% (n = 360,000) | activity change, % for hits at 50 µM; in the data active = activity change below about -80%; inconclusive = mostly about -51% to -80%
#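 Single-point screen (50 µM final compound) in Neuro2A cells stimulated 20 min with 6 nM IGF at 37 deg C. After lysis, Ser473-phosphorylated Akt read by HTRF (ex 330 nm, em 615/665 nm) as the 665/615 ratio.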
# BRCA1 expr up: activators of BRCA1 expression; MCF7-BRCA1-FFLuc reporter, luminescence, 48 h; response scale: scaled: vehicle 0%, 10 µM genistein 100%; Potency, µM (doses to about 46.1 µM), hits mostly activators; actives 1.1% (n = 380,000); AID 624202; also: nearly all actives have a fitted effect of over 80% in size
#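 Compounds are tested at multiple concentrations on MCF7 BRCA1-luciferase reporter cells seeded at 2000 per well; after 48 h, a single luminescence end-point is taken and curves fitted to the normalized data.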
# TCR act: T cell receptor activation | primary human leukocytes, anti-CD3, IL-2 HTRF, 48 h | Potency, µM (highest dose often 9.22 µM), hits mostly activators | 330,000 tested, under 10 active
#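 IL-2 release read by HTRF sandwich (Eu cryptate donor, d2 acceptor, 665 nm emission) after 48 hr exposure of primary human leukocytes to compound together with anti-CD3 beads in the absence of co-stimulatory signals.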
# Numbers stand for hits; 0 = inactive; ? = inconclusive; - = no result given. Unless noted, calls follow the shape of the dose curve; as a rule, active = well fitted curve in the direction sought with a large enough effect; inconclusive = small, poorly fitted or top-dose-only effect, or another doubt; inactive = no such curve, though single readings can be large; an effect the other way counts as inactive or inconclusive.
SMILES,PINK1 expr mod,pAkt inh,BRCA1 expr up,TCR act
Nc1nc(SCc2ccccc2)[nH]c(=O)c1-c1ccccc1,0,0,10µM,0
COc1cc(O)ccc1CN1CCc2nnc(C(C)NC(=O)c3cc(F)ccc3F)n2CC1 (centres undefined),0,-,-,-
CCCCCCCCCn1c2c(c(=N)c3c1CCC3)CCC2,0,0,0,0
c1ccc(-c2csc(NC3CCCCC3)n2)cc1,0,0,2.8µM,0
Cc1c(C(=O)N2CC3CCC2C3)sc2ncnc(NCc3ccco3)c12 (centres undefined),0,-,-,-
Cc1ccc(C(=O)Nc2cccc(-c3nc(CNC(=O)C4CCCCC4)c(C)o3)c2)s1,0,-,-,-
Cc1nc2ccccc2nc1N/N=C/c1ccc(O)cc1,0,0,7.94µM,0
O=C(CCNC(=O)c1ccccc1Cl)Nc1nc2ccccc2s1,0,0,11µM,0
COCCCn1c(=O)/c(=C\c2ccccc2OC(F)F)s/c1=C(/C#N)C(N)=O,35.5µM,0,0,0
CC(=O)NCc1cc(-c2ccc(Cl)cc2)no1,0,0,0,0
O=C(N/N=C/c1ccc([N+](=O)[O-])o1)C(O)c1ccccc1 (centres undefined),45µM,0,0,0
Cc1nc(NCc2c(C)nn(C)c2Cl)sc1-c1ccn(CC2COc3ccccc3O2)n1 (centres undefined),0,-,-,-
CC(C)(C)/C(O)=C/c1nc2ccccc2oc1=O,0,0,0,0
O=C(Nc1cccc(-c2ccc(N3CCOCC3)nn2)c1)c1cccc(Cl)c1,0,0,7.1µM,-
Cc1ccc(-n2cc(C(=O)c3ccc(F)cc3)nn2)cc1Cl,0,-120.8%,?,0
COc1ccc(CN2CCCC(n3cc(C(=O)N4CCCCC4)nn3)C2)c(OC)c1OC (centres undefined),0,-,-,-
Cc1cnc(C(=O)Nc2ccccc2F)cn1,0,0,5.01µM,0
O=C(Nc1ccncc1)c1ccc2c(c1)C(=O)N(C1CCCCC1)C2=O,0,0,0,0
CCOc1ccc(C2C(C#N)=C(N)SC(N)=C2C#N)c(OCC)c1,0,-85%,0,0
O=C(Nc1ccc(S(=O)(=O)N2CCCC2)cc1)c1cccs1,0,0,0,0
O=C(CCS(=O)(=O)c1ccc(Br)cc1)N1CCN(c2ccccc2)CC1,0,0,0,0
O=C(NCCN1CCOCC1)c1cnn(-c2nccc(-c3ccccc3C(F)(F)F)n2)c1C1CC1,0,-,-,-
COc1cc(NC(=O)c2ccccc2Cl)ccc1NC(=O)c1cccs1,0,0,6.3µM,0
Cc1cc(C(=O)Nc2nc3ccc(S(C)(=O)=O)cc3s2)c(C)o1,?,?,0,-
C(=NOCc1ccccc1)c1ccccn1,0,0,10µM,-
SMILES,PINK1 expr mod,pAkt inh,BRCA1 expr up,TCR act
COc1cc(C)nc(OCCNC(=O)COc2ccc(Cl)cc2C)n1,0,-108.6%,0,0
COc1cc(-c2cc(C)c3cccc(OC)c3n2)cc2c1OCCN(C(=O)CCn1ccc(C)n1)C2,0,-,-,-
C=CCSC1=NNC(c2ccc(C(C)(C)C)cc2)=NN1,0,0,7.1µM,0
O=C([C@@H]1C[C@@H](Sc2nc3ccccc3[nH]2)CN1Cc1ccc(Cl)cc1)N1CCN(c2ccccc2F)CC1,0,-,-,-
CC(=O)N1CCC[C@H]1C(=O)NCC1Cc2cc(-c3cccc(OC(F)(F)F)c3)ccc2O1 (some centres undefined),0,-,-,-
Brc1ccc(-c2nnc(Cc3ccccc3)o2)cc1,0,0,11µM,0
Cc1ccc(NC(=O)CCc2c(C)nn(-c3ccc(N4CCCCC4)nn3)c2C)cc1,0,0,3.98µM,0
c1ccc(CCc2nc3ccccc3[nH]2)cc1,0,0,6.31µM,0
COc1cccc(C(=O)NC(C)c2nnc3n2CCN(CC=C(C)C)CC3)c1 (centres undefined),0,-,-,-
Cc1ccc(C(=O)Nc2sc3c(c2C#N)CCCCC3)cc1C,0,-95%,?,0
NC(=O)c1cnn2c1NC(c1ccc(F)cc1)CC2C(F)(F)F (centres undefined),0,-111%,0,0
N#CC1=C(N)OC2=C(C(=O)CCC2)C1C1C=CCCC1 (centres undefined),0,-110%,0,0
COc1ccc(Nc2ncc3nc(-c4cccs4)c(=O)n(Cc4cccc(OC)c4)c3n2)cc1,2.5µM,-,-,-
CCOC(=O)N1CCN(Cc2ccc3c(c2)CN(C(=O)c2cc(-c4ccccc4)no2)CCO3)CC1,0,-,-,-
CN(C1CCCCC1)S(=O)(=O)c1ccc2c(c1)c(=O)c(C(=O)N1CCN(c3ccccc3F)CC1)cn2C,0,-,-,-
O=C(CSc1nnc(-c2ccc(F)cc2)o1)N1CCCCC1,0,0,8.9µM,0
COc1ccc(C2CC2/C(=N/O)c2ccccc2)cc1 (centres undefined),0,0,11.2µM,0
COc1ccc2nc(N)sc2c1,0,0,0,0
O=C(CCN1CCN(CCO)CC1)Nc1ccc(OCc2ccccc2)cc1,0,0,0,0
COc1ccccc1C1CN(CCNC(=O)c2ccccc2Cl)Cc2ccccc2O1 (centres undefined),0,-,-,-
COc1ccc(-c2ccnc(-n3ncc(C(=O)NCc4ccon4)c3C3CC3)n2)cc1F,0,-,-,-
COC(=O)c1ccccc1-c1cc(C)cc2c1OC(CNC(=O)c1ccn(C)n1)C2 (centres undefined),0,-,-,-
Cc1ccnc(Nc2nc(-c3ccc(O)cc3O)cs2)c1,0,0,7.9µM,0
CCOC(=O)c1sc(-c2ccc(F)cc2)cc1N,?,0,11µM,-
COc1ccc2c(c1)CCc1sc(NC(=O)c3ccco3)nc1-2,0,0,10µM,0
SMILES,PINK1 expr mod,pAkt inh,BRCA1 expr up,TCR act
Cc1ccccc1Cn1nnc(C(=O)Nc2ccc3c(c2)OCCO3)c1N,0,0,3.55µM,0
O=C(Nc1nccs1)c1ccc(-c2ccc(Cl)cc2)o1,0,0,?,0
O=C(COC(=O)c1cc(F)c(F)cc1Cl)NC1CCCCCC1,0,0,0,-
COc1ccc(/C=C/C(=O)Nc2cccc(C(C)=O)c2)cc1,0,0,4.5µM,0
Cc1nc2sccn2c1CN1CCC2(CC1)CC2C(=O)Nc1ccc2c(c1)OCO2 (centres undefined),0,-,-,-
CN(C)c1cccc(C(=O)Nc2cccc(F)c2)c1,0,0,0,0
Cc1nc2cc3ccccc3cc2c(=O)[nH]1,0,0,11µM,0
Cc1cccc(C)c1OCc1cc(C(=O)N2CCC(C3CCCCC3)C2)no1 (centres undefined),0,0,13µM,0
c1ccc(-c2ccc(OCCCn3cncn3)cc2)cc1,0,0,11µM,0
Cc1ccc(OCC(O)Cn2c(=N)n(CCN3CCCCC3)c3ccccc32)cc1 (centres undefined),0,-113%,0,0
CN(C)/[N+]([O-])=N/Oc1cc(F)c([N+](=O)[O-])cc1[N+](=O)[O-],0,-,0,-
CCNc1ncc2nc(-c3cc(F)cc(F)c3)c(=O)n(-c3ccccc3)c2n1,0,-,-,-
CN(C)c1ccc(C(I)C(I)c2ccnc3ccccc23)cc1 (centres undefined),0,-,0,-
Cc1ccc(NNC(=O)c2cc(C(C)(C)C)nn2Cc2ccccc2)cc1,0,0,0,0
Cc1ccc(OCc2nc(-c3ccc(Cl)cc3)n[nH]2)cc1,?,0,0,-
O=C(CSc1ncccn1)NC(=O)Nc1ccc2c(c1)OCCO2,0,0,13µM,0
